The source of these data is PubChem BioAssay.

Experiment [1] is described as follows: small molecules captured by biotinylated probe aFSTL3 – biochemical, small-molecule microarray, fluorescence 635/667, stem cell growth factor project, primary screen (AID 1064).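 Note: measures binding of the biotinylated anti-FSTL3 antibody to printed compounds.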 To be noted: higher = more signal.
A short description of experiment [2]: binders from COS7 lysate, DM2A8 probe, primary screen, torsin A project, cell lysate, small-molecule microarray, fluorescence 635/667 (AID 1065). To be noted: higher = more signal, COS7 lysate expressing mutant human TOR1A.
Experiment [3] in a line: small molecules captured by biotinylated probe aFGF2 – biochemical, small-molecule microarray, fluorescence 635/667, stem cell growth factor project, primary screen (AID 1067).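 Note: measures binding of biotinylated aFGF2 protein to printed compounds on slides; z-score merges feature fluorescence and signal-to-noise across triplicate slides.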 To be noted: higher = more signal.
Experiment [4] can be described thus: small molecules captured by biotinylated probe aFGF10 – biochemical, small-molecule microarray, fluorescence 635/667, stem cell growth factor project, primary screen (AID 1071).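 Note: score merges 667 nm spot intensity and signal to noise from triplicate slides.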 The settings on record: higher = more signal.
The target of experiment [5] is Neurogenic locus notch homolog protein 2 (Homo sapiens) (UniProt Q04721). Kind of experiment: small molecules binding Notch2 protein – biochemical, small-molecule microarray, 635 nm fluorescence, stem cell growth factors, primary screen (AID 1073). To be noted: higher = more signal.
Experiment [6] addresses Pro-neuregulin-1, membrane-bound isoform (Homo sapiens) (UniProt Q02297). Briefly: small molecules binding neuregulin-1 protein – biochemical, small-molecule microarray, fluorescence 635/667, psychiatric disease protein project, primary screen (AID 1075).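 Note: score combines 667 nm spot fluorescence with signal to noise.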 The settings on record: NRG1 binding, 635 nm fluorescence, higher = more signal.
In experiment [7] the test system is Neuregulin-1 EGF-like domain. Briefly: small molecules binding NRG1 EGF domain – biochemical, small-molecule microarray, 635 nm fluorescence, primary screen (AID 1081).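 Note: binding of the protein to compounds printed on small-molecule microarray slides.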 To be noted: higher = more signal.
Experiment [8] can be described thus: FRG1 expression reporter modulators in myotubes – cell-based, C2C12 myotubes, firefly/Renilla luciferase, luminescence, FRG1 inhibition for FSHD, primary screen (AID 1084). To be noted: FRG1 promoter luciferase, higher = more signal, called active from +8 up or from −8 down.
A short description of experiment [9]: small molecules captured by biotinylated probe aFST – biochemical, small-molecule microarray, fluorescence 635/667, stem cell growth factor project, primary screen (AID 1086).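 Note: score merges 667 nm fluorescence with signal-to-noise of each printed compound spot.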 To be noted: higher = more signal.
A short description of experiment [10]: binders of probe aHhip on microarray, primary screen, stem cell growth factor project, biochemical, small-molecule microarray, fluorescence 635/667 (AID 1087).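 Note: score merges spot fluorescence at 667nm with spot signal to noise ratio.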 The settings on record: higher = more signal.
Experiment [11] relates to PRMT1 (protein arginine N-methyltransferase 1). Kind of experiment: small molecules binding arginine methyltransferase PRMT1 – biochemical, small-molecule microarray, 635 nm fluorescence, primary screen (AID 1088).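 Note: binding of Prmt1 protein to compounds spotted on small-molecule microarray slides.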 To be noted: higher = more signal.
Experiment [12] can be described thus: growth effects on S. cerevisiae YJM789 – YJM789 clinical isolate, OD600, 24 h, basal, primary screen (AID 1089).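 Note: growth of clinical yeast isolate S. cerevisiae YJM 789 seeded 1000 cells per well; test concentration not given here.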 To be noted: higher = more signal, called active from +8 up or from −8 down.
The nature of experiment [13]: S. pombe growth modifiers, basal conditions – strain 972, OD600, 24 h, no modulator, primary screen (AID 1090).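 Note: basal condition with compound alone and no growth modifier present; test concentration not given here.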 To be noted: S. pombe 972 growth, higher = more signal, called active from +8 up or from −8 down.
Experiment [14] can be described thus: budding yeast growth modifiers under rapamycin – strain BY4716, OD600, 96 h, primary screen (AID 1091). Note: test concentration not given here. To be noted: S. cerevisiae BY4716 + rapamycin, higher = more signal, called active from +8 up or from −8 down.
Experiment [15] has as its target Torsin-1A-interacting protein 2 (Homo sapiens) (UniProt Q8NFQ8). Kind of experiment: small molecules binding lysate-expressed LULL1 – cell lysate, human LULL1 lysate, 635/667 nm fluorescence, primary screen (AID 1092).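 Note: probe is lysate of COS7 cells overexpressing human LULL1; score merges per-feature 667 nm fluorescence with signal-to-noise.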 The settings on record: small-molecule microarray, hLULL1 lysate binding, 635 nm fluorescence; higher = more signal.
A short description of experiment [16]: optical density change of DRC41 E. coli – strain DRC41, OD650, 24 h, E. coli filamentation project, primary screen (AID 1093).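 Note: MC1000 strain lacking acrAB efflux and sulA so SOS filamentation is blocked; test concentration not given here.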 The settings on record: E. coli DRC41 growth, higher = more signal, called active from +8 up or from −8 down.
Experiment [17] can be described thus: probe aLefty2 binding to arrayed compounds – biochemical, biotinylated probe, 635/667 nm fluorescence, primary screen (AID 1094).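 Note: score merges spot fluorescence near 667 nm with spot signal-to-noise ratio.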 The settings on record: small-molecule microarray, higher = more signal.
Experiment [18] has as its system Noggin (protein binding on small-molecule microarray). Kind of experiment: small molecules binding Noggin protein – biochemical, 635/667 nm fluorescence, primary screen (AID 1095).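 Note: score merges 667 nm feature fluorescence with signal to noise over triplicate slides.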 The settings on record: 635 nm fluorescence, higher = more signal.
The target of experiment [19] is Neurogenic locus notch homolog protein 3 (Homo sapiens) (UniProt Q9UM47). Kind of experiment: small molecules binding NOTCH3 protein – biochemical, 635/667 nm fluorescence, primary screen (AID 1096). The settings on record: small-molecule microarray, 635 nm fluorescence, higher = more signal.
Experiment [20] is described as follows: probe aEGFR binding to arrayed compounds – biochemical, biotinylated probe, 635/667 nm fluorescence, primary screen (AID 1097).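 Note: probe is a biotinylated anti-EGFR antibody binding compounds printed on slides; score combines fluorescence near 667 nm and signal to noise of each spot.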 The settings on record: small-molecule microarray, higher = more signal.

Activity calls are given as the source filed them.

Pro-neuregulin-1, membrane-bound isoform (Homo sapiens), sequence (Q02297 whole entry, looked up, the tested form may be a part, canonical isoform): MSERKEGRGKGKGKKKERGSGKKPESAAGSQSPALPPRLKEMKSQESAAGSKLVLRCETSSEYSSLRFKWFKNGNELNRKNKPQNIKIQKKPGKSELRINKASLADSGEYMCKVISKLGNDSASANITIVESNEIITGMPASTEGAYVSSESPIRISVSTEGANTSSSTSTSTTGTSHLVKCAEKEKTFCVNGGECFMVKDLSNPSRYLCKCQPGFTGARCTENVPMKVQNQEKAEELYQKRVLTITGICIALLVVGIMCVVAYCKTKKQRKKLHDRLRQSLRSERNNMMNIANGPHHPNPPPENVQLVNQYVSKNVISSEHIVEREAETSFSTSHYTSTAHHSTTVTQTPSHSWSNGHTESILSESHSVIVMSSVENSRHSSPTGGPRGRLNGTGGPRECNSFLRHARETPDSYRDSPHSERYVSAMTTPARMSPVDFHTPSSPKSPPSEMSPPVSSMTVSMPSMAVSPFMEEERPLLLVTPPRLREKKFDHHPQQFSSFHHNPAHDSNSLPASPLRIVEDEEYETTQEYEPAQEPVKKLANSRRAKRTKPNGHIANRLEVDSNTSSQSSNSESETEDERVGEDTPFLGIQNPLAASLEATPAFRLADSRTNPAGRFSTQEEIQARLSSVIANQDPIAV
Neurogenic locus notch homolog protein 3 (Homo sapiens), sequence (Q9UM47 whole entry, looked up): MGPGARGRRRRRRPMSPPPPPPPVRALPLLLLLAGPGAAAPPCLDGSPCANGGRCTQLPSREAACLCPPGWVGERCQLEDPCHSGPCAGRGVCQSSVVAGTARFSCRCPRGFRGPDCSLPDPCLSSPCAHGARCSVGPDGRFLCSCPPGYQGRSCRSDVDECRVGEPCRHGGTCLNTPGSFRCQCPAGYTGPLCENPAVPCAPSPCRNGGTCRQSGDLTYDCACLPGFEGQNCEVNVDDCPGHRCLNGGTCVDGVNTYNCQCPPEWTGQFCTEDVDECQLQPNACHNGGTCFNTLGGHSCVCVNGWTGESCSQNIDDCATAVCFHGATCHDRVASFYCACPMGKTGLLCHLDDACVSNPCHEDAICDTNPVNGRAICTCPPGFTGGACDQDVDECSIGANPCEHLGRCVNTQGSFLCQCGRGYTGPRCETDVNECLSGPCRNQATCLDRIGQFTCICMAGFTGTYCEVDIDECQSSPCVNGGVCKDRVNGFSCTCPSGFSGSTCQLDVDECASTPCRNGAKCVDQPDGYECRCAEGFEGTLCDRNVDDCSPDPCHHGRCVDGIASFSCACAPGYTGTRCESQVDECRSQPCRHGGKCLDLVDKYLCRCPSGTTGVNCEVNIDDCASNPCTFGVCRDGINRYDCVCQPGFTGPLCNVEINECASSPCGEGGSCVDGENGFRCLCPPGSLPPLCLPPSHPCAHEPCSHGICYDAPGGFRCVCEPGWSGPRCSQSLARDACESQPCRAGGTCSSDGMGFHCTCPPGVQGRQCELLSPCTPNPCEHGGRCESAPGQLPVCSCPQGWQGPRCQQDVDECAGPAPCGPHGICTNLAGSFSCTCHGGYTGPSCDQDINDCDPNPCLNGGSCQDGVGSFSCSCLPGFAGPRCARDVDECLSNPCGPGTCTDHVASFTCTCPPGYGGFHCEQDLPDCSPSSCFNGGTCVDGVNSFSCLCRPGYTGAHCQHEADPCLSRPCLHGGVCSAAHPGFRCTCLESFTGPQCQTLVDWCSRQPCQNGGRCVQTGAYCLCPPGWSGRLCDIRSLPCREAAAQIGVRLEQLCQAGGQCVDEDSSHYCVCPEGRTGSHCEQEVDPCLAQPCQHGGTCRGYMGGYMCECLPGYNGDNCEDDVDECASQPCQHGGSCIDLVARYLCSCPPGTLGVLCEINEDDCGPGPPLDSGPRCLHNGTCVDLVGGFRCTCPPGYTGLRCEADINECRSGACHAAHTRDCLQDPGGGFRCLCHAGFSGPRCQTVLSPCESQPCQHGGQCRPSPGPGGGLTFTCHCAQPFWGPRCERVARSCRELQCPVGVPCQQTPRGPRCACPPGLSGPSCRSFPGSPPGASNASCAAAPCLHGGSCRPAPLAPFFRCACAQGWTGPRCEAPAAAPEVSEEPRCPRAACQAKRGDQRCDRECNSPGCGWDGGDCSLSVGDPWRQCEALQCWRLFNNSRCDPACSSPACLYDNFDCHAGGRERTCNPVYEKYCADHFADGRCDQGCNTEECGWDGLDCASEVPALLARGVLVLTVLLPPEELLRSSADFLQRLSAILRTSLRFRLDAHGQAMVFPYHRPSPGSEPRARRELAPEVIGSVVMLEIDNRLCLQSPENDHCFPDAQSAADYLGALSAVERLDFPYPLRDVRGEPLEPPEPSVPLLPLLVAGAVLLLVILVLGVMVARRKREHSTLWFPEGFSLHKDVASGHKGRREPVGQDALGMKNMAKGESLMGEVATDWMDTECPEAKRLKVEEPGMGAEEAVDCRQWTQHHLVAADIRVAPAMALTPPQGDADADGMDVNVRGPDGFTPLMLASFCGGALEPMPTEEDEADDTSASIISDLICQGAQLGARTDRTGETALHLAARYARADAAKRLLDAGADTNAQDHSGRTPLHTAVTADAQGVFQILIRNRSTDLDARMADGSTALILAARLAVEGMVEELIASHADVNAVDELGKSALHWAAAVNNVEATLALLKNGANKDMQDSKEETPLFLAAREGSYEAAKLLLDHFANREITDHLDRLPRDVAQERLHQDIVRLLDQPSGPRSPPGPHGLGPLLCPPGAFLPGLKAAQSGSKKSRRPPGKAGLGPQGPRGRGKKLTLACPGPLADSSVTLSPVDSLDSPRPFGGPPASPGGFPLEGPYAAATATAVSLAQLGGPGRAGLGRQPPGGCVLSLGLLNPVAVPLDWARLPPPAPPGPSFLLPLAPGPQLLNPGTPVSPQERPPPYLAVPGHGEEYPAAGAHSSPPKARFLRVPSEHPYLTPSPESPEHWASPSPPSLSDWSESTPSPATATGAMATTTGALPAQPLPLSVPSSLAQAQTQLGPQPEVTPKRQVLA
Torsin-1A-interacting protein 2 (Homo sapiens), sequence (Q8NFQ8 whole entry, looked up): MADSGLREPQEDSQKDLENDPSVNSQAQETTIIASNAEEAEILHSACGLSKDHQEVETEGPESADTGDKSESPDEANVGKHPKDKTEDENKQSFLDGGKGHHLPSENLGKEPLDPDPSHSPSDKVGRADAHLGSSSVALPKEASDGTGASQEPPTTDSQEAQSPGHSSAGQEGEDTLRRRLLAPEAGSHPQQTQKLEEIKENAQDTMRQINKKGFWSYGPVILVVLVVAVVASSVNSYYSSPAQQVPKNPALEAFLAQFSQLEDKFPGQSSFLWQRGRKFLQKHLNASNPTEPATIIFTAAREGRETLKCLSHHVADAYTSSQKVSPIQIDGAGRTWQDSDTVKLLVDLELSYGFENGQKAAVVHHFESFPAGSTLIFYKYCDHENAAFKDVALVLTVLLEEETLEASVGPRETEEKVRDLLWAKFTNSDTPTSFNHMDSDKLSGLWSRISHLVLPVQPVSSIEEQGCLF

Turning to `COC(=O)CC=C[C@@H](C)[C@@H](C=NOC[C@@H](O)[C@H]1O[C@@H]2OC(C)(C)O[C@@H]2[C@H]1O)NS(=O)(=O)c1ccc(C)cc1`, the composite z-score was -0.383 in [1]; 0.746 in experiment [2]; -0.171 in [3]; 0.347 in experiment [4]; 0.463 in experiment [5]; -0.0399 in experiment [6]. For the same compound, the composite z-score in [7] is -0.124; in experiment [9], 0.155; in experiment [10], -0.641; in experiment [11] it was 0.601; in [15], 0.308; in [17], 0.0528. Further, the composite z-score in experiment [18] is 0.974; in [19], 0.638; in [20] it was -0.0553. The z-score is 0.703 (inactive) in experiment [8]; -0.684 (inactive) in experiment [12]; -0.137 (inactive) in experiment [13]; -0.408 (inactive) in experiment [14]; 0.445 (inactive) in experiment [16].

In the case of `CCOC(=O)[C@H](Cc1ccccc1)NC(=O)CCC1CC(OC(=O)NCCc2ccc(F)cc2)CC2(CCCC(COC(=O)NCCc3ccc(Cl)cc3)O2)O1` (stereo not given in full), the composite z-score was -0.431 in [1]; -0.0057 in experiment [2]; -0.0523 in [3]; 0.248 in experiment [4]; 0.622 in experiment [5]; 0.843 in experiment [6]. Moreover, the composite z-score in experiment [7] is 0.872; in [9], 0.233; in experiment [10] it was 0.0623; in experiment [11], 1.13; in [15] it was 1.83; in [17], -0.174. Besides, the composite z-score in experiment [18] was 0.658; in experiment [19], 0.924; in [20], -0.0687. Also, the z-score in experiment [8] was 0.301 (inactive); in experiment [12], 0.154 (inactive); in [13] it was 1.04 (inactive); in [14], 0.851 (inactive); in experiment [16], 0.822 (inactive).

For `COC(=O)[C@@H]1CC[C@@H](C)[C@H](c2ccc(Br)cc2)N1`, the composite z-score is -0.364 in [1]; -0.0471 in experiment [2]; -0.163 in [3]; 0.321 in experiment [4]; 0.0422 in [5]; -0.303 in [6]. The composite z-score is -0.356 in [7]; -0.199 in experiment [9]; -0.184 in experiment [10]; 0.265 in experiment [11]; -0.188 in experiment [15]; -0.0943 in [17]. Besides, the composite z-score in experiment [18] is 0.255; in experiment [19], -0.275; in experiment [20] it was -0.125. Moreover, the z-score is -1.02 (inactive) in [8]; 0.0156 (inactive) in experiment [12]; -0.179 (inactive) in experiment [13]; -0.116 (inactive) in experiment [14]; 0.104 (inactive) in [16].

Turning to `COc1ccc(O[C@H]2C=C[C@@H](c3ccccc3)O[C@@H]2CON=C(C)C)cc1`, the composite z-score was 0.332 in experiment [1]; -0.0694 in experiment [2]; 0.0333 in [3]; -0.531 in [4]; -0.286 in experiment [5]; 0.112 in experiment [6]. Further, the composite z-score in experiment [7] is -0.0241; in experiment [9], -0.195; in [10] it was 0.107; in experiment [11] it was -0.818; in experiment [15], -0.222; in experiment [17], 0.175. In addition, the composite z-score in experiment [18] was -0.0668; in experiment [19], -0.943; in experiment [20], 0.0102. For the same compound, the z-score in experiment [8] is 0.359 (inactive); in [12], 0.278 (inactive); in [13], -2.91 (inactive); in [14], 0.0212 (inactive); in experiment [16], 0.511 (inactive).

`CCOC(=O)[C@H](Cc1ccccc1)NC(=O)CCC1CC(OC(=O)NCc2cccc3ccccc23)CC2(CCCC(COC(=O)NCc3cccc(C(F)(F)F)c3)O2)O1` (stereo not given in full): the composite z-score in experiment [1] was -0.223; in [2] it was -0.549; in [3] it was -0.0934; in experiment [4] it was 0.19; in experiment [5], 0.211; in experiment [6], 0.567. Moreover, the composite z-score is 0.74 in experiment [7]; -0.143 in experiment [9]; -0.0645 in [10]; 0.176 in experiment [11]; 1.48 in experiment [15]; -0.217 in experiment [17]. The composite z-score is 0.0178 in experiment [18], 0.212 in experiment [19] and -0.114 in [20]. Moreover, the z-score in experiment [8] is -1.05 (inactive); in [12], 0.655 (inactive); in experiment [13], 0.611 (inactive); in experiment [14] it was 1.67 (inactive); in [16] it was -0.353 (inactive).
